For 35 compounds, growth results are on record in PubChem BioAssay (NCI).

Where “and” joins values, the source holds several entries; their conditions need not be identical. Identical values can stand only once. About 83,000 compounds went through this panel and 20% of them were active in at least one assay; those are over-represented in the sample as a whole.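 Growth was measured after 48 h exposure to one concentration of compound in 96-well plates. Values under 10 count as active.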 Calls of active or inactive are those of the source.

This assay has as its system MDA-MB-468 breast. The experiment in a line: NCI-60 one-dose screen, 48 h (100 = growth as untreated, 0 = no growth, -100 = all killed). The note with it: 10 µM unless noted.
On to `CC[C@H](C)[C@H]1NC(=O)[C@@H]([C@H](O)C(C)C)NC(=O)[C@@H](C)N(C)C(=O)[C@H](C)N(C)C(=O)[C@H](CC(C)C)NC(=O)[C@H](CC(C)C)N(C)C(=O)[C@H](C)N(C)C1=O`, for which the growth was -5.6% (active).
As for `COC(=S)SCN(CSC(=S)OC)c1ccc(Cl)cc1`, the figure is 95.1% (inactive); as for `CC[C@@H](C)/C=C(C)/C=C/C(=O)c1c(O)c(-c2ccc(OC(=O)[C@@]34CC[C@@](C)(C(=O)O3)C4(C)C)cc2)cn(O)c1=O`, -4.05% (active).
As to `C[N+](C)(CCCCCC[N+](C)(C)C1c2ccccc2-c2ccccc21)C1c2ccccc2-c2ccccc21`, the growth is 107% (inactive).
As for `C=CCNc1nc(NN2C(=O)c3cccc4cccc(c34)C2=O)nc(-n2cnc3ccccc32)n1`, the figure is 80.5% (inactive).
As for `CCOc1cccc(C2CC(=O)Nc3cc4c(cc32)OCO4)c1` (stereo not given), the figure is 34.2% (inactive); as for `O=C(Cn1cc(CN2CCN(c3ccnc4cc(Cl)ccc34)CC2)nn1)Nc1cccc([N+](=O)[O-])c1`, 92.8% (inactive); as for `O=C(c1ccccc1)C(CCc1ccccn1)CCc1ccccn1`, 108% (inactive).
The figure for `COc1ccc2c(c1)sc1nc(-c3ccccc3)c(-c3ccsc3)n12` is 32.5% (inactive); for `COc1cc(/C=C/C(=O)c2ccc(C)cc2)ccc1Oc1nc(NCCO)nc(N2CCOCC2)n1` it is 27.2% (inactive); for `COc1cc(-c2cc(/C=C/C(=O)c3ccc4c(c3)OCO4)[nH]n2)cc(OC)c1OC` it is -4.54% (active).
Take `COc1cc(/C=C/C(=O)c2cccs2)ccc1OCc1ccc(Cl)nc1`: the growth is 57.6% (inactive).
The figure for `[2H]C1([2H])NC([2H])([2H])C([2H])([2H])N(c2ccc(Nc3ncc4cc(C(=O)N(C)C)n(C5CCCC5)c4n3)nc2)C1([2H])[2H]` is 99.5% (inactive); for `CCO/C=N/S(=O)(=O)c1cc2c(cc1Cl)NC=NS2(=O)=O` it is 98.3% (inactive).
On to `Oc1c(Cl)cc(Cl)c2ccc(Cn3cc(-c4cccc(C(F)(F)F)c4)nn3)nc12`, for which the growth is 56.4% (inactive).
As for `O=C(O)c1ccc(-c2nn(-c3ccc(C(F)(F)F)cc3)cc2CNc2ccc(Oc3ccccc3)cc2)cc1`, the figure is 117% (inactive); as for `O=C1/C(=C/c2ccc(Cl)cc2Cl)CN(S(=O)(=O)c2ccccc2)C/C1=C\c1ccc(Cl)cc1Cl`, -24.5% (active); as for `COc1ccc(Nc2nc(NCCNc3ccnc4cc(Cl)ccc34)nc(N3CCOCC3)n2)cc1`, 23.9% (inactive).
The figure for `c1ccc(-c2nnc(-c3ccccn3)s2)nc1` is 23.5% (inactive); for `O=c1oc2ccc([N+](=O)[O-])cc2cc1Br` it is 101% (inactive); for `CCCCOc1ccc(NC(=O)n2nc(NC(C)=O)c3cc(NC(C)=O)ccc32)cc1` it is 111% (inactive).
The figure for `COc1cc(C(=O)/C=C/c2c(-c3ccc(F)cc3)nc3sccn23)cc(OC)c1OC` is 12.8% (inactive).
For `COc1ccc(C2OCC(C)(C)CO2)cc1OC`, the growth is 92.4% (inactive).
Regarding `CC1=NN(c2ccc(S(=O)(=O)O)cc2)C(=O)C1N=Nc1ccc(-c2ccc(N=Nc3ccc(OS(=O)(=O)c4ccc(C)cc4)cc3)c(S(=O)(=O)O)c2)cc1` (stereo not given), the growth was 86.8% (inactive).
The figure for `Cn1cc(-c2nn3cc(-c4ccncc4)nc3s2)c2cc(Br)ccc21` is 74.9% (inactive).
On to `NC1(C(=O)O)CSSC1`, for which the growth is 29.6% (inactive).
In the case of `COC(=O)/C=C\C(=O)OC`, the growth was 112% (inactive).
Regarding `Cc1ccc(C(=O)NN2C(=O)CSC2c2cccc([N+](=O)[O-])c2)cn1` (stereo not given), the growth is 105% (inactive).
As for `CC1(C)CC[C@]2(C(=O)O)CC[C@]3(C)[C@H](CC[C@@H]4[C@@]5(C)CCC(=O)C(C)(C)[C@@H]5CC[C@]43C)[C@H]2[C@H]1OC(=O)C(F)(F)F`, the figure is -71% [100 µM] (active); as for `N#Cc1cccc(NC(=O)c2cc(-c3ccc(F)cc3F)ccc2O)c1`, -4.46% (active) and -3.84% (active); as for `COc1ccc([N+](=O)[O-])c(/C=C/C(=O)c2ccccn2)c1`, 74.4% (inactive).
Consider `COc1ccc(-c2cnc(N)nc2-c2ccc(OC)cc2O)cc1`, for which the growth is 92.5% (inactive).
`COc1cc(-c2nc(-c3nc4cc(C(=O)c5ccccc5)ccc4[nH]3)cc3c2[nH]c2ccccc23)cc(OC)c1OC`: the growth was 93% (inactive).
The figure for `C#Cc1ccc(-n2c(/C=C/c3ccc(O)c(OC)c3)nc3ncccc3c2=O)cc1` is 89.8% (inactive); for `CCS(=O)(=O)N[C@@H]1O[C@H](COC(C)=O)C(OC(C)=O)[C@H](OC(C)=O)C1OC(C)=O` (stereo not given in full) it is 100% (inactive).
